This note sets out measurements from article PMC5540273 (PLoS ONE, 2017).
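Also: KINOMEscan kinase panel screen.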

The assay has as its system CDK2. As to conditions: concentration: 1 μM, replicates: in singlicate; n = 1.
On to `COc1cc2ncn(-c3cc(OCc4ccncc4Br)c(C(N)=O)s3)c2cc1OC` [GW854278], for which the “%Inh” value stood at 1%.
The figure for `Cc1cc(Nc2nc(-c3cccc(C)n3)nc3ccccc23)ccn1` [GW872411] is 0%; for `Cc1nnc(-c2ccc(C)c(-c3ccc(C(=O)O)cc3)c2)o1` [GW608005] it is 0%; for `COc1cc(Nc2ccnc3ccc(C(F)(F)F)cc23)cc(OC)c1OC` [GW577382] it is 4%.
Regarding `FC(F)(F)c1ccc(-c2ncn(CCCN3CCOCC3)c2-c2ccncc2)cc1` [SB-217780], the “%Inh” value came out at 0%.
Consider `Cl.c1ccc(Cn2cnc3cc(Nc4ncnc5ccccc45)ccc32)cc1` [GW272142], for which the “%Inh” value is reported as 0%.
For `Cc1ccc(-c2ccc3c(ccc4sc5c(c43)NC[C@@H](C)N=C5N(C)C)n2)cn1` the value was 0%; for `Cl.NS(=O)(=O)c1cccc(Nc2cc(-c3ccc(F)cc3)n[nH]2)c1` [GW824645], 5%.
The figure for `CCc1ccc(-c2ccc3c(c2)-c2nn(C)cc2S(=O)(=O)N3C)cc1` is 0%; for `O=C(Nc1ccc2c(c1)OCO2)NC1CCN(c2ccnc(NCc3ccc(F)cc3)n2)CC1` [GSK1379859] it is 0%.
For the compound `Cc1nc(N(C)[C@H]2CN(C(=O)CC#N)CC[C@H]2C)c2cc[nH]c2n1`, the “%Inh” value stood at 0%.
In the case of `CCCC(=O)Nc1n[nH]c2ncc(-c3cccc4ccccc34)cc12` [SB-642057], the “%Inh” value is given as 56%.
Regarding `COC(=O)c1c(-c2ccccc2)c2cc(C)ccc2c(=O)n1Cc1ccccc1`, the “%Inh” value turned out to be 0%.
Take `Cc1ccc(Oc2ccc(Nc3ncnc4cc[nH]c34)cc2C)cn1`: the “%Inh” value amounted to 0%.
